In the library only some 7.7% were active in any assay of this set; here they are far more common.
RE007 growth inh: less growth of the S. pombe RE007 Vpr strain; Potency, µM (doses to about 92.2 µM), for inactives: at the top dose activity change, negative = less growth, usual class: inhibitors; S. pombe RE007 Vpr strain, BacTiter-Glo ATP luminescence, 24 h; 0.21% of 360,000 active; AID 651644; active means well fitted falling curve with a large enough effect; inconclusive means small, poorly fitted or top-dose-only effect; inactive means no such curve, though single readings can be large or run the other way; further: potency means the concentration at half of the fitted maximal effect; nearly all actives have a fitted effect of over 50% in size
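Fission yeast RE007 carrying one integrated HIV-1 vpr copy, seeded at OD 0.01 in PMG+AL medium with 23 nL pinned compound. Grown 24 h at 30 degrees; viability read by BacTiter-Glo luminescence after 5 min.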
Tb PYK inh: blocks Trypanosoma brucei pyruvate kinase; Potency, µM (top dose mostly 76.8 µM), without a hit: top-dose activity, negative = inhibition, actives largely listed as inhibitors; 0.12% of 410,000 active; TbPYK enzyme, Kinase-Glo Plus ATP luminescence, 45 min; further: potency means the concentration at half of the fitted maximal effect; nearly all actives have a fitted effect of over 50% in size
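In this concentration-response screen, enzyme-free wells defined baseline while DMSO plates tracked drift. Each reaction combined TbPYK, substrate, compound and 130 uM ADP for 45 min at room temperature. Kinase-Glo Plus luminescence gave the signal.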
HCMV antiviral: blocks human cytomegalovirus replication; HFF cells, HCMV-luciferase reporter, 72 h; hits give low values; activity change, negative = inhibition, % at 57.5 µM; 4.5% of 410,000 active; in the data active means activity change below about -60%; inconclusive means no clear call, values can overlap the other calls; inactive means above about -39%
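Steps: HFFs plated, 16 h 37C; compounds added; HCMV-luciferase added to MOI 1 PFU/cell; 72 h 37C; OneGlo reagent, 5 min room temperature; luminescence read, normalized to controls.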
Giardia FBPA inh: blocks Giardia fructose-bisphosphate aldolase activity; A8B2U2; AID 2451; 0.71% of 290,000 active; purified Giardia FBPA; Potency, µM (series often up to 59.6 µM), for inactives: at the top dose activity, negative = inhibition, most hits filed as inhibitors; further: potency means the concentration at half of the fitted maximal effect; nearly all actives have a fitted effect of over 55% in size
Target sequence (A8B2U2 whole entry, looked up): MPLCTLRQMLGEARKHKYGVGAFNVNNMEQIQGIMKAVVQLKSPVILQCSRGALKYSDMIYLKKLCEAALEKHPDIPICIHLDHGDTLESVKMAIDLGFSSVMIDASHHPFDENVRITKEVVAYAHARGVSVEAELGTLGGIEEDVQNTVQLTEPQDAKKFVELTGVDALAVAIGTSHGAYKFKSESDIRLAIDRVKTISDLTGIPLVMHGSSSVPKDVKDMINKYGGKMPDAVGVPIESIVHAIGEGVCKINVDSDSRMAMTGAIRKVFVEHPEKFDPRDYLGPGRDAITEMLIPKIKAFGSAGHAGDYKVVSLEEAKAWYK
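Giardia FBPA (40 nM reagent) was preincubated 10 min at RT with compound (up to 57.5 uM final), then substrate plus GAPDH/TPI/NAD/arsenate coupling system with diaphorase/resazurin was added; resorufin fluorescence (525/598 nm) was read after 20 min.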
Sm TGR block: S. mansoni TGR enzyme inhibition. AID 485364. Q962Y6. purified TGR, DTNB reduction, TNB absorbance 405 nm. Potency, µM (series often up to 114 µM), inactives show at the top dose activity change, negative = inhibition, hits mostly inhibitors. 3% of 360,000 active; further: potency means the concentration at half of the fitted maximal effect; nearly all actives have a fitted effect of over 60% in size
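TGR 20 nM + NADPH 100 uM (dispensed conc.), cpd preinc 15 min RT; start with NADPH (500 uM addition) then DTNB (15 mM addition). Kinetic TNB absorbance, 405 nm filter. Four-parameter Hill fit across titration.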
FMDV antiviral: foot and mouth disease virus antiviral activity. FMDV antiviral cell-based qHTS. 1.2% of 410,000 active. Potency, µM (titrated, usually from 57.9 µM), without a hit: at the highest dose activity change, negative = inhibition, actives largely listed as inhibitors; calls by dose curve; tested in HEK293T cells; further: read-out not given here; potency means the concentration at half of the fitted maximal effect; nearly all actives have a fitted effect of over 45% in size
Active calls of the source: *; ? = inconclusive; / = not tested or not shown; [ ] = another dose, or the depositor's remark. Unless noted, the call rests on the fitted dose curve; in most records, active means well fitted curve in the direction sought with a large enough effect; inconclusive means small, poorly fitted or top-dose-only effect, or another doubt; inactive means no such curve, though single readings can be large; an effect the other way counts as inactive or inconclusive. On the % scale 0 is the no-effect control and ±100 the full control effect.

SMILES	RE007 growth inh	Tb PYK inh	HCMV antiviral	Giardia FBPA inh	Sm TGR block	FMDV antiviral
CCc1ccc(C2C(C(=O)Nc3ccccc3C)=C(C)Nc3nc(SCc4cccc(OC)c4)nn32)cc1 (stereo unspecified)	/	2%	12	/	5%	-7%
O=C(N/N=C/c1ccco1)c1cc(-c2cccc(Br)c2)nc2ccccc12	18%	0%	-63*	7%	-10%	-6%
O=C(CCCc1c[nH]c2ccccc12)Nc1ncccc1O	-9%	-8%	-88*	/	0%	-15%
Cc1ccc(C)c(N2CCN(S(=O)(=O)c3ccc(F)c(C(=O)Nc4ccc(Cl)cc4Cl)c3)CC2)c1	/	-4%	-22	/	-11%	-11%
CC(=O)c1ccc(NC(=O)CSc2nc(-c3cccc(F)c3)nc3c2c(=O)n(C)c(=O)n3C)cc1	/	-7%	-4	/	0%	6%
C#Cc1ccc(NC(=O)C2(C)CCN2C(=O)Cc2ccc(C(C)(C)C)cc2)cc1 (stereo unspecified)	4%	7%	-83*	/	/	?
CC(C)(C)c1ccc(Oc2nc3ccccn3c(=O)c2/C=C(\C#N)c2nc3ccccc3s2)cc1	/	-25%	6	/	3.2µM*	-8%
CCOCCCNC(=O)/C(C#N)=C/c1ccc(C)o1	3%	-21%	18	-13%	40µM*	-5%
CC(=O)Nc1ccc(NC(=O)c2ccc3sc([C@H]4C[C@H](O)[C@@H](CO)O4)nc3c2)cc1	-5%[18.4 µM]	0%	-12	/	/	-11%
COc1ccc(-c2cn3c(C)c(C(=O)N4CCN(c5ccccc5F)CC4)sc3n2)cc1	-5%	-8%	-60*	10%	0%	-11%
O=C(Nc1ccc2oc(-c3cccnc3)nc2c1)c1ccc(-c2ccc(OC(F)(F)F)cc2)o1	/	-8%	-9	/	8.9µM*	-30%
CO[C@@]1(NC(=O)C2SC(=C(C(N)=O)C(=O)O)S2)C(=O)N2C(C(=O)O)=C(CSc3nnnn3C)CS[C@@H]21 (stereo partly specified)	11%[18.4 µM]	-6%	25	/	40µM*	-10%
CC(C)CN1CC2(CCN(C(=O)c3cnccn3)CC2)C1	/	0%	/	1%	/	-8%
O=C(NC(=C(Cl)Cl)S(=O)(=O)c1ccc(Cl)cc1)c1ccccc1	-4%	2%	?	1%	3.5µM*	28µM*
CCc1nc2c(OCc3ccc(Cl)cc3)cccn2c1N(C)C(=O)c1ccco1	-29%[18.4 µM]	-1%	-77*	/	/	28µM*
COc1cc2oc(-c3ccc(O)cc3)cc(=O)c2c(O)c1OC	-6%	-3%	-110*	-11%	-10%	34%
COc1ccc(CCn2c(=N)c(C(=O)NCC3CCCO3)cc3c(=O)n4ccccc4nc32)cc1 (stereo unspecified)	3%	-5%	-112*	/	-12%	-25%
CC(O)CN1CCN(CC(=O)[O-])CCN(CC(=O)[O-])CCN(CC(=O)[O-])CC1.[Gd+3] (stereo unspecified)	/	4%	/	/	/	/
O=C1NCCN(Cc2ccc(F)cc2)C1CC(=O)N1CC=C(c2ccccc2)CC1 (stereo unspecified)	11%	0%	0	-22%	35µM*	-1%
N#Cc1c2n(c3c(=S)nc[nH]c13)CCCCC2	-1%	?	-75*	?	-2%	-26%
CCOC(=O)c1c(S(=O)(=O)N2CCC(C(=O)Nc3cccc(C)n3)CC2)c(C)n(C)c1C	/	3%	9	/	1%	-25%
CCN(CC)CCOC(=O)c1ccc(N/C=C(/C#N)c2nc(-c3ccc(OC)cc3)cs2)cc1	0%	-3%	-77*	-6%	-17%	-6%
COc1ccccc1N1C(=O)c2cccc3c(Cl)ccc(c23)C1=O	-9%	-7%	-82*	-1%	-11%	-29%
Cc1ccc(Cn2c(=O)c3ccccc3n3c(-c4ccccc4)nnc23)cc1	/	4%	1	/	9%	?
O=C(CCC(=O)OCC(=O)c1ccc(-c2ccccc2)cc1)Nc1cccc2cccnc12	2%	2%	46	4%	6%	5%
SMILES	RE007 growth inh	Tb PYK inh	HCMV antiviral	Giardia FBPA inh	Sm TGR block	FMDV antiviral
Cc1ccc(CNS(=O)(=O)c2cc3c(cc2Cl)NC(=O)CO3)o1	/	5%[15.4 µM]	0	/	32µM*	-8%
Cc1ccc(-n2nnnc2CCl)cc1	16%	-5%	12	-15%	5.6µM*	?
N#C/C(=C/c1ccc(N2CCCC2)c([N+](=O)[O-])c1)c1nc2ccccc2[nH]1	-9%[3.69 µM]	/	10	4%	-12%	4%
Cc1ccc(-n2ncc(Br)c(Br)c2=O)cc1	16µM*	-1%	/	6%	6.3µM*	?
CCCCN(CCCNC(=O)CN1N=C(c2ccc(C)cc2)CCC1=O)c1ccccc1	/	1%	3	/	2%	-16%
Cc1cc(C(=O)N/N=C/c2cccc(OC(=O)c3cccc(Br)c3)c2)n[nH]1	1%	4%	-71*	/	-5%	23%
C=CCN(c1ccccc1)S(=O)(=O)c1cccc(C(=O)O)c1	-10%	-2%	31	19%	-9%	-21%
C[C@@H](c1ccccc1)N1C(=O)[C@@H]2[C@H]3C(=CC[C@H]2C1=O)C(=O)[C@H]1O[C@H]1[C@H]3O	/	/	/	4%[12.9 µM]	/	/
CC(C)c1ccc(C2=CC(c3ccc(C(C)C)cc3)n3nnnc3N2)cc1 (stereo unspecified)	/	-12%	4	/	-4%	-11%
Cc1ccc(SCCC(=O)NCCSCc2ccco2)cc1	4%	-14%	-100*	-1%	?	-5%
Cc1ccc(-c2cc(C(=O)N3CCCC3)c3ccccc3n2)s1	-8%	4%	71	/	7%	23%
O=C(Nc1ccc(Cl)c(Cl)c1)Nc1cc(S(=O)(=O)N2CCOCC2)ccc1N1CCCC1	-2%	-14%	-68*	1%	1%	-16%
CCOC(=O)c1sc2nc3n(c(=O)c2c1C)CCCCC3	1%	4%	28	5%	0%	48%
O=C(c1ccc(S(=O)(=O)Cc2cc(F)ccc2F)c([N+](=O)[O-])c1)N1CCCC1	-15%	3%	-75*	-19%	?	0%
Cc1c(C(=O)Nc2cccc(Cl)c2)sc2nc3n(c(=O)c12)N=C(c1cccc(Br)c1)CS3	/	-6%	-4	/	-3%	-11%
Cc1ccc(NCc2cccnc2)cc1	3%	1%	-6	-28%	?	-4%
Oc1ccc(C[C@H]2CN([C@@H](Cc3ccccc3)CN3CCC[C@@H]3CN3C(=S)NC[C@@H]3Cc3ccccc3)C(=S)N2CC2CCCCC2)cc1	-5%	-5%	-7	/	/	-17%
Cc1ccc(S(=O)(=O)N2CCC(=O)N(CCOCc3cccc(Cl)c3)CC2)cc1	14%	6%	-64*	1%	-17%	-7%
COc1cc(CCCN2CCNC[C@@H]2c2ccccc2)cc(OC)c1OC	-5%	7%	-72*	/	/	5%
O=C(NCc1ccco1)/C(=C/c1ccc(C(F)(F)F)cc1)c1nc2ccccc2[nH]1	1%	1%	-25	-30%	-28%	21%
Nc1nc2c(ncn2C2CCCC2)c(=O)[nH]1	2%	-4%	8	/	/	-4%
Cc1cc(CNC(=O)c2cccc([N+](=O)[O-])c2C)c2ccccc2n1	-18%	-2%	-73*	-5%	0%	14µM*

Assay outcomes: PubChem, National Center for Advancing Translational Sciences (NCATS)
